# Sampled rows, rich in hits. Any-hit rate of the full collection: about 12%.
# BAZ2B block – BAZ2B (human) inhibition; Q9UIF8; AlphaScreen BAZ2B-H3K14Ac peptide displacement; Potency, µM (highest dose often 114 µM), without a hit: top-dose activity change, negative = inhibition, hits mostly inhibitors; actives 4.4% (n = 360,000); AID 504333; also: % is scaled to controls: 0 for no effect and ±100 for the full control effect; nearly all actives have a fitted effect of over 60% in size
#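 Compounds, titrated to a top concentration of 110 uM, were incubated 30 min at room temperature with preformed BAZ2B/acetyl-K14 H3 peptide complex (50 nM each). Proximity signal was measured by AlphaScreen after 20 min with beads.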
# PLK1 PBD block – blocks phosphopeptide binding to human PLK1 polo-box domain; P53350; Plk1 PBD binding of FITC phosphopeptide, fluorescence polarization; Potency, µM, inactives show max response, negative = inhibition, actives largely listed as inhibitors; actives 2.8% (n = 360,000); also: series mostly up to about 57 µM; % is scaled to controls: 0 for no effect and ±100 for the full control effect; nearly all actives have a fitted effect of over 65% in size
# Sfp PPTase inh – Sfp phosphopantetheinyl transferase inhibition. Q9F4F7. actives 3.5% (n = 310,000). Potency, µM, for inactives: largest response in the series, negative = inhibition, actives largely listed as inhibitors. Biochemical Sfp PPTase activity, qHTS;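 also: the enzyme is Sfp with the accession as filed and its product quenches rhodamine fluorescence; 0% = enzyme reaction without inhibitor and -100% = no enzyme wells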
#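 After 15 min at room temperature with compound, 15 nM Sfp received 5 uM rhodamine-CoA plus 12.5 uM BHQ-2-ybbR (50 mM Hepes pH 7.6, 10 mM MgCl2). Rate came from the fluorescence difference over 30 min, ex 525/em 598 nm.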
# HP1b binding inh – HP1-beta chromodomain-methylated histone interaction inhibition | actives 0.56% (n = 390,000) | AID 540317 | AlphaScreen HP1-beta / biotin-H3K9me3 peptide binding | P83916 | Potency, µM (highest dose often 114 µM), for the others: at the top dose activity change, negative = inhibition, usual class: inhibitors; also: nearly all actives have a fitted effect of over 70% in size
# Target sequence (P83916 whole entry, looked up): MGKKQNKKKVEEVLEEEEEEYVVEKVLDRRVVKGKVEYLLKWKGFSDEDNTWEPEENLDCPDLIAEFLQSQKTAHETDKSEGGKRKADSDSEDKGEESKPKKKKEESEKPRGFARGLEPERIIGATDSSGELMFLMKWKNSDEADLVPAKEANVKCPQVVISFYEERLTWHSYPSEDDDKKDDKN
#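 HP1-beta protein (50 nM final) preincubated 30 min at room temperature with biotinylated H3(1-18)K9me3 peptide (50 nM) in PBS pH 7.4, 0.01% Tween-20, then compound added for 30 min. AlphaScreen streptavidin donor/nickel chelate acceptor beads (10 ug/mL final), 30 min dark, luminescence read.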
# G9a inh – G9a (human) methyltransferase inhibition | Q96KQ7 | G9a H3K9 monomethylation, AlphaScreen, 2 h | Potency, µM (series often up to 102 µM), inactives show at the highest dose activity, negative = inhibition, actives largely listed as inhibitors | actives 8.8% (n = 350,000) | AID 504332; also: % is scaled to controls: 0 for no effect and ±100 for the full control effect; nearly all actives have a fitted effect of over 75% in size
# Target sequence (Q96KQ7 913-1193 limits assumed): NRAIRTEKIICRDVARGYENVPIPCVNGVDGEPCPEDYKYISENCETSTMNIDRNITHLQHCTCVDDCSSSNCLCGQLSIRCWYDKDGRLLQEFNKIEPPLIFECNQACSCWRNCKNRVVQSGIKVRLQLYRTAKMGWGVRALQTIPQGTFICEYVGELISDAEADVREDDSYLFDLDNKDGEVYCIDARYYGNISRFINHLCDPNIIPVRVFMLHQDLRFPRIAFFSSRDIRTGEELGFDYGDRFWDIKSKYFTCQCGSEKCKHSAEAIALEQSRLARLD
#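 Methyltransferase reactions run at room temperature for 2 h (20 nM enzyme, 500 nM biotin-H3K9 peptide, 20 uM SAM) after a 15 min compound preincubation; product detected by AlphaScreen beads and anti-H3K9me1 antibody.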
# JMJD2A Tudor inh – blocks the human JMJD2A Tudor domain | O75164 | AlphaScreen JMJD2A-Tudor / H3K4me3 peptide binding | Potency, µM (top dose mostly 114 µM), for the others: at the top dose activity change, negative = inhibition, actives largely listed as inhibitors | actives 4.4% (n = 390,000); also: % is scaled to controls: 0 for no effect and ±100 for the full control effect; nearly all actives have a fitted effect of over 50% in size
# Active calls of the source: *; ? = inconclusive; · = no result shown; [ ] = dose if it differs, or a comment. Calls follow the shape of the dose curve; as a rule, active = well fitted curve in the direction sought with a large enough effect; inconclusive = small, poorly fitted or top-dose-only effect, or another doubt; inactive = no such curve, though single readings can be large; an effect the other way counts as inactive or inconclusive. Potency is read from the fitted curve at half-maximal effect.
SMILES,BAZ2B block,PLK1 PBD block,Sfp PPTase inh,HP1b binding inh,G9a inh,JMJD2A Tudor inh
COc1ccc(NC(=O)CSCC(=O)Nc2sccc2C#N)cc1,-6%,-22%,·,25%,40µM*,-17%
O=c1[nH]c(CN2CCN(c3ccccc3O)CC2)nc2ccccc12,-8%,1%,-7%,9%,?,8.9µM*
CN(C)S(=O)(=O)c1ccc(S(=O)(=O)NCCN2CCOCC2)cc1,-4%,-4%,-4%,32%,-11%,-5%
Cc1cc(-c2n[nH]c(=S)n2/N=C/c2ccc(C)s2)n[nH]1,?,-15%,-17%,0%,1.8µM*,7.9µM*
O=C1CCCN1CCCNC(=S)Nc1ccc(Nc2ccccc2)cc1,?,-30%,56µM*,-7%,·,-15%
O=C1Cc2cc(S(=O)(=O)N3CCN(c4ccc(C(F)(F)F)cc4)CC3)ccc2N1,·,·,·,·,·,-30%[229 µM]
COc1ccccc1Nc1nc(-c2c(C)nc3ncccn23)cs1,?,-16%,?,?,?,-31%
Cc1cccc(NCc2ccccc2)c1,-11%,0%,3%,23%,6%,-4%[11.4 µM]
COc1ccc(C)cc1NC(=O)CSc1nc(=O)n(Cc2cccnc2)c2c1CCC2,-5%,·,·,-8%,18%[59 µM],?
Cc1cc(C)n(-c2ccc(C(=O)Nc3cccnc3Cl)cc2)n1,-1%,-10%,7%,23%,-34%,-9%
COc1ccc(C(=O)NCC(c2ccc3c(c2)OCO3)N2CCN(C)CC2)cc1 (centres undefined),1%,·,·,29%[57 µM],-4%[59 µM],2%
N#C/C(=C(/O)CN1CCOCC1)c1nc(-c2ccccc2)cs1,?,-9%,-21%,13%,-20%[59 µM],?
c1ccc(COc2cccc(CNCc3cccnc3)c2)cc1,50µM*,-18%,-7%,19%,?,?
COC(=O)c1ccc(-n2nnnc2SC)cc1,9%,21µM*,?,-11%,10µM*,-9%
COc1ccc(C)cc1N(C(=O)c1snc(C(N)=O)c1N)C(C(=O)NC1CCCC1)c1ccc(F)cc1 (centres undefined),7%,6%,-3%,-5%,14%[59 µM],-23%
Cc1cccc(N2CCN(Cc3ccc(Br)o3)CC2)c1C,?,-6%,-14%,-26%,25µM*,28µM*
CCCCN(C)CCCNC(=O)c1cc(Nc2ccc(OC)c(OC)c2)nc2ccccc12,-26%,1%,3%,-6%,71µM*,?
Cc1cc2c(s1)c1cnn(Cc3ccc(Cl)cc3)c(=O)c1n2C,·,·,·,·,·,45µM*
C[C@@H](NC(=O)[C@@H]1Cc2ccccc2CN1)C(=O)NCc1ccco1,?,-10%,-7%,20%,50µM*,-21%
CCOc1ccc(Br)cc1/C=N/O,2%,-1%,10%,16%,4%[59 µM],-1%
CC(=O)Nc1ccc(S(=O)(=O)NCC(C)NS(=O)(=O)c2ccc(NC(C)=O)cc2)cc1 (centres undefined),-7%,2%,-3%,46%,-9%[12.7 µM],-19%
NS(=O)(=O)c1ccc(NC(=S)NC2CCCCC2)cc1,-29%,11µM*,7.9µM*,-4%,25µM*,-14%
C1=CC2=NC34CCCCC3CC3=C(CCCC3)N4C2=CC1=NC1CCCCC1 (centres undefined),·,2%,·,?,·,?
COc1ccc(OC)c(NC(=O)CSc2nnc(CNC(=O)c3ccco3)o2)c1,-8%,30µM*,-10%,-19%,-48%[59 µM],-9%[11.4 µM]
Cc1ccccc1OCC(=O)OC(C)CN1CCN(C)CC1 (centres undefined),?,-2%,-7%,6%,50µM*,?
SMILES,BAZ2B block,PLK1 PBD block,Sfp PPTase inh,HP1b binding inh,G9a inh,JMJD2A Tudor inh
CCc1cccc(N2C(=O)N(CC(=O)NCc3cccc(OC)c3OC)c3ccccc3S2(=O)=O)c1,-10%,·,·,7%,1%[59 µM],-16%
CCOC(=O)C1(CC2CCCCO2)CCN(C(=O)Nc2cccc(SC)c2)CC1 (centres undefined),-5%,21µM*,11%,?,-7%,?
COc1ccc(NC(=O)CSc2oc(-c3ccc(C)cc3)nc2S(=O)(=O)c2ccc(C)cc2)c(OC)c1,1%,·,·,?,?,56µM*
C#CCOCCOCCOCCNc1nc(N2CCN(C(=O)[C@H](CCCN=C(N)N)n3cc(C(N)[C@@H](C)CC)nn3)CC2)nc(N2CCN(C(=O)[C@H](CCCCN)n3cc([C@@H](N)[C@H](C)CC)nn3)CC2)n1 (some centres undefined),·,-3%,·,35%,·,-30%
CCC(=O)NC(=S)NNC(=O)c1ccc(NC(=O)c2ccccc2)cc1,-23%,3%,-24%,32%,7.1µM*,?
CCCCC[C@H](O)/C=C/[C@H]1OC(=O)C[C@H](O)[C@@H]1C/C=C\CCCC(=O)O,·,·,-15%,·,·,·
COc1ccc(CNC(=O)c2ccc3ccccc3n2)cc1OC,1%,-6%,2%,29%,27%,-5%
C=C(C)C1CC=C(C(=O)O)CC1 (centres undefined),·,·,10%,·,-16%[59 µM],·
COC(=O)[C@H](C)NC(=O)C/C=C\[C@@H](C)[C@H]1C=C[C@H](O)[C@@H](CO)O1,·,·,-3%,·,·,·
CSCCC(C(=O)O)N1C(=O)c2ccc(C(=O)O)cc2C1=O (centres undefined),-10%,-7%,-9%,21%,25µM*,79µM*
CC(=O)Nc1sc(N/N=C\c2ccccc2F)nc1-c1cccs1,-4%,-12%,-30%,?,10µM*,?
COc1ccccc1CN1CCCC2(CCN(C(=O)c3ccco3)CC2)C1,·,·,17%,·,-6%[12.7 µM],·
NC(=O)N/N=C1\c2ccccc2-c2c(C(N)=O)cccc21,-6%,-11%,8%,12%,7%,-9%
CCN(CC)S(=O)(=O)c1ccc(C(=O)NC2=C(C(=O)OC)SCC2)cc1,?,0%,-3%,-15%,22%[12.7 µM],40µM*
COc1ccc(C2CC(=O)N(CC(=O)NCC3CCCO3)c3ccccc3S2)cc1 (centres undefined),6%,-16%,6%,20%,10%,-14%
Cn1cccc1-c1cc(C(=O)O)[nH]n1,?,0%,45µM*,33%,50µM*,-7%
O=C(Nc1ccc(NC(=O)c2ccc(Cl)cc2Cl)cc1)c1ccc2c(c1)OCO2,12%,0%,-2%,29%,3%,1%
Cc1cccc(-n2c(C)nc3ccsc3c2=O)c1,·,-13%,·,5%,·,-8%
CC(C)CC(=O)NC(=S)Nc1ccc(CN2CCOCC2)cc1,-5%,-6%,14%,33%,·,-2%
Cc1ccc(-c2n[nH]c(=S)n2/N=C/c2ccncc2)cc1,-12%,?,-18%,-16%,1.6µM*,?

# Assay outcomes (PubChem BioAssay)
